From PubChem BioAssay
Bfl-1 A1 inh – caspase 3/7 activation in MEF A1-2A-BIM cells, primary screen, A1 inhibitor project, cell-based, luminescence, HTS | 330,000 compounds, 0.066% hits | caspase activation, % (concentration not given with the values) | Caspase-Glo 3/7 luminescence, 3 h; percent of clofoctol response, vehicle zero | AID 2462, 2010;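 active = over half of replicate activation scores above 10%, or exactly half above 10 with the replicate mean above 10; inconclusive = replicate mean below 10 yet half the replicates above 10; inactive = over half of replicates below 10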
Beta apoptosis – inhibitors of cytokine-induced beta cell apoptosis, primary screen, luminescence; protection from apoptosis, % (concentration not given with the values); AID 435005, 2010; 300,000 compounds, 0.8% hits; INS-1E cytokine-induced death, ATP luminescence, 48 h; percent of positive-control rescue, neutral wells zero;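 active = Every replicate reaches about 75%, or at least half do and their mean reaches it too, limit read from the data; inconclusive = At least half of replicates reach the limit but their mean does not; inactive = Under half of replicates reach the limit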;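 note: 0% = cytokine-treated negative control wells and 100% = positive control rescue; higher means more ATP so stronger rescue from cytokine killing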
aSyn UTR inh – MLPCN primary screen, SNCA 5' untranslated region; 300,000 compounds, 0.82% hits; inhibition, % (tested at 7.5 µM); alpha-synuclein 5'UTR reporter, inhibitor activity; in the data active = inhibition above about 60%; inconclusive = no clear call, values can overlap the other calls;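 note: H4 neuroglioblastoma cells stably carrying SNCA 5'UTR luciferase fusion; 0% = DMSO wells and 100% = positive control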
Mdm2 MdmX PPI – inhibitors of human Mdm2-MdmX association, primary screen, cell-based, luminescence, split luciferase, SaOS-2, uHTS. Protein Mdm4 (Homo sapiens) + E3 ubiquitin-protein ligase Mdm2 (Homo sapiens), …. SaOS-2 split-luciferase Mdm2/MdmX complementation. inhibition, % at 8 µM. 330,000 compounds, 3% hits. AID 485346, 2010;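 active = inhibition of at least 50% at 8 µM in the primary screen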
CSC inhib – cancer stem cell viability inhibitors, primary screen, luminescence; cancer stem cell-like cells viability; AID 2717, 2010; 300,000 compounds, 1.1% hits; inhibition, % at 7.5 µM; in the data active = inhibition above about 75%; inconclusive = no clear call, values can overlap the other calls; tested in HMLE shEcad cells
* = called active by the depositor; ? = inconclusive; nt = not tested or not shown. Only some compounds are listed: those with a hit (about 4.1% of all), similar ones and a draw of the others.

SMILES	Bfl-1 A1 inh	Beta apoptosis	aSyn UTR inh	Mdm2 MdmX PPI	CSC inhib
C=C1[C@@H](C)C2[C@H](Cc3ccccc3)NC(=O)[C@]23OC(=O)CC[C@H](O)CCC[C@H](C)C/C=C/[C@H]3[C@@H]1O (stereo partly drawn)	nt	nt	80.4*	nt	nt
Cc1ccc2c(c1)Sc1c(ccc3ccccc13)N2	-4.9	103.9*	-6.2	-65.4	39.3
C[C@@H](NC(=O)c1[nH]cnc1C(=O)Nc1ccon1)c1ccccc1	0.6	-2.9	nt	27.2	28.9
CCCCCOc1ccc(NC(=O)C(=O)NCCCn2ccnc2)cc1	0.9	20.6	62.6*	-0.3	54.9
O=C(O)CCCN1C(=O)/C(=C\C(Cl)=C\c2ccccc2)SC1=S	1.9	-19.9	-224.7	nt	78.7*
CC(C)(C)[C@@H]1CCC(=O)N(CC[C@H](Sc2ccccc2)c2ccccc2)CC1	-0.1	25.0	18.4	28.6	104.4*
Cc1cccc(N(C(=O)c2snc(C(N)=O)c2N)C(C(=O)NCC2CCCO2)c2ccc3ncccc3c2)c1 (stereo not drawn)	0.0	9.3	3.7	-13.0	7.9
Cc1cc(C)c[n+](C2=C([O-])c3ccccc3C(=O)/C2=N\S(=O)(=O)c2cccs2)c1	0.1	106.7*	23.5	12.6	23.7
Cc1cccc(N/N=C/c2ccncc2)c1	-0.3	-2.3	-108.7	-30.1	16.0
COc1cc(OC)c(C=O)c(OC(=O)N2CCOCC2)c1	0.9	-11.5	6.6	18.4	128.2*
Cc1ccc(NC(=S)NNc2ncc(C(F)(F)F)cc2Cl)cc1	1.5	11.3	23.0	15.0	-4.5
Cc1ccc(S(=O)(=O)Nc2ccc(C(OC(=O)c3ccccc3[N+](=O)[O-])(C(F)(F)F)C(F)(F)F)cc2)cc1	-0.7	110.0*	2.0	13.4	107.0*
Cc1ccc(C(C)C)c(OCc2ccc(C(=O)N/N=C/c3cccc(O)c3O)cc2)c1	0.1	90.5*	108.5*	nt	111.4*
CC(C)(C)N1C(=O)[C@H]2[C@@H](c3ccc(Br)cc3)N3C(=O)N(c4cccc(Cl)c4)C(=O)[C@@]3(Cc3ccccc3)[C@H]2C1=O	0.6	4.8	9.0	25.6	-14.9
CCCCCCCC/C=C\CCCCCCCC(=O)NCCc1ccc(O)c(O)c1	11.9*	?	nt	47.7	100.5*
CCCCN1CC(=O)N2[C@H]3c4ccccc4OC[C@@H]3[C@H](c3ccccc3)[C@]2(C)C1=O	0.3	2.8	nt	-38.7	-3.1
CN(c1ccccc1)S(=O)(=O)c1nnc(NC(=O)C2CCCCC2)s1	-1.2	6.3	5.4	28.2	2.5
O=C(Nc1nccs1)c1ccc(COc2ccccc2Br)o1	-0.8	1.1	-13.8	-9.9	195.6*
O=C(Nc1ccc(N2CCOCC2)cc1N1CCOCC1)c1cccc([N+](=O)[O-])c1	1.9	-2.1	10.7	13.4	-6.7
Cc1ccc(S(=O)(=O)Nc2c(C)cc(C)nc2Cl)cc1	-0.3	-1.5	4.0	-2.4	-2.5
O=C(CCNS(=O)(=O)c1ccc(F)c(Cl)c1)NCc1ccccc1F	-1.1	-1.1	nt	-2.5	2.1
CC(C)n1c(CN(C)Cc2ccccc2)nc2c1c(=O)n(C)c(=O)n2C	-0.1	96.0*	64.3*	19.0	9.7
COc1cc2c(cc1NC(=O)c1cccc(S(=O)(=O)N(C)C)c1)oc1ccccc12	-0.1	2.7	-59.1	-61.3	126.4*
CC(=O)Nc1nc(C)c(-c2csc(Nc3ccccn3)n2)s1	-7.1	-2.0	-114.5	30.5	24.6
COc1ccc(OC)c(NC(=O)/C=C/c2ccc(S(=O)(=O)N3CCOCC3)cc2)c1	nt	nt	nt	13.7	nt
SMILES	Bfl-1 A1 inh	Beta apoptosis	aSyn UTR inh	Mdm2 MdmX PPI	CSC inhib
CC(=O)Nc1ccc(NC(=O)C(C)Sc2nnc(-c3cccs3)o2)cc1 (stereo not drawn)	0.7	4.7	11.9	8.6	-11.6
Cc1ccc(CN(CC(O)COc2cccc3[nH]cc(C)c23)C(C)(C)C)cc1 (stereo not drawn)	-0.2	-2.0	-9.5	-22.1	75.9*
CCOc1ccc(OCc2cccc(C(=O)Nc3ccc(CN4CCCCC4)cc3)c2)cc1	-1.0	18.6	?	46.4	78.8*
O=C(NC(=S)Nc1ccc(N2CCCCC2)c(Cl)c1)c1cccs1	0.1	9.3	-109.8	-12.8	81.2*
CN(C(=O)c1ccc(NC(=O)C2CCN(C(=O)OC(C)(C)C)CC2)cc1)C1CC1	0.5	-3.7	nt	-29.5	nt
O=C(O)c1n[nH]c2c1CC(C1CCCCC1)CC2 (stereo not drawn)	-0.3	0.2	nt	8.6	-4.2
CCOC(=O)c1ccc(S(=O)(=O)N2CCN(C/C=C/c3ccccc3)CC2)cc1	-0.5	-0.1	nt	20.3	-3.3
COc1ccccc1CNC(=O)CNC(=O)c1sc2ccccc2c1Cl	1.1	nt	-5.8	3.0	9.8
CCN(CC)CCCN(C(=O)c1ccc(Br)cc1)c1nc(-c2ccc(OC)cc2)cs1	0.2	15.8	17.9	49.2	18.3
CCNC(=S)N1CCN(c2nc(CC)nc3sc4c(c23)CCCC4)CC1	-0.5	35.9	0.6	2.6	10.9
COc1ccc(NC(=O)Nc2cc3oc4ccccc4c3cc2OC)cc1	0.3	3.8	-152.0	-8.4	7.8
COc1ccc(C(=O)NC(=S)Nc2nc(-c3ccc(OC)c(Br)c3)cs2)cc1Br	-0.2	19.1	-49.9	21.1	26.9
CCOc1cc(S(=O)(=O)NCc2ccncc2)ccc1Cl	1.7	111.2*	9.7	33.8	-2.0
Cc1cc(C)nc(NC(=O)c2ccc(COc3ccccc3Cl)cc2)c1	-1.3	9.2	2.8	8.9	98.5*
COc1cccc(/C=C/c2nc(C#N)c(NCC(C)C)o2)c1	-0.9	11.4	10.3	0.4	128.4*
CCOc1ccc(C2=Nn3c(nnc3-c3cccnc3)SC2)cc1	-0.3	3.8	48.0	13.3	3.1
CCN(CC)c1ccc(/C=C/c2nc3ccccc3s2)cc1	-8.9	-1.5	52.2	44.5	90.4*
Cc1ccc(C2C(C=Nc3c(C)n(C)n(-c4ccccc4)c3=O)=C(c3ccccc3)Oc3ccccc32)cc1 (stereo not drawn)	0.9	80.2*	19.0	27.2	nt
CCOC(=O)N/N=C/c1ccc(F)cc1	-0.8	-3.8	-45.4	-14.1	-11.3
O=Cc1ccc(OC(=O)Cc2ccc(F)cc2)cc1	0.1	5.7	-10.1	-5.2	2.6
CCN(CC)CCn1c(=N)n(CC(O)COc2cccc(C)c2)c2ccccc21 (stereo not drawn)	-0.1	23.9	-37.4	47.7	2.1
O=C(CSC1=NS(=O)(=O)c2cc(F)ccc2N1)NCc1ccccc1Cl	0.6	nt	0.8	5.0	-7.8
OC(c1cc(-c2ccc(Cl)cc2)nc2ccccc12)C1CCCCN1 (stereo not drawn)	0.9	120.9*	96.4*	nt	116.3*
